Compound activity (PubChem BioAssay)
NS3h inh CB = blocks HCV NS3 helicase binding to DNA; actives 1.6% (n = 16,000); NS3h Cy5-dT15 DNA binding, fluorescence polarization; AID 687043; inhibition, % at 100 µM;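 active = inhibition above the average over every tested compound plus 3 SD, cut at about 40% in these data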
Cy5 interf NS3h = counter-screen for HCV NS3 helicase inhibitors: fluorescence interference. fluorescence interference ratio at 100 µM. Cy5-dT15 DNA with NS3h; actives lie on both sides; signal over control mean, under 1 quenches. AID 720488. actives 6% (n = 16,000);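 active = compound fluorescence over control fluorescence at most 0.8, a quencher, or at least a set upper limit, an enhancer; inactive = ratio between 0.8 and the set upper limit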
The depositor's hits bear a star. In the library only some 6.9% were active in any assay of this set; here they are far more common.

SMILES	NS3h inh CB	Cy5 interf NS3h
CCOC(=O)C(CC)P(=O)(c1ccccc1)c1ccccc1 (stereo not given)	3	1.2
CCN(CC)c1ccc(NC(=O)c2ccc(I)cc2)cc1	16	1.3*
CC(C)CNC(=O)/C(=C/c1ccc(F)cc1)NC(=O)c1ccccc1	12	0.95
CCOC(=O)/C(=C/c1ccc(O)cc1)C(C)=O	-4	1.1
Cc1cc(C)c(/C=N\O)c(C)c1/C=N\O	-1	0.69*
CCOc1ccc(C(=O)Nc2ccc(NC(=O)CC)cc2)cc1Cl	16	0.73*
COc1cc([N+](=O)[O-])ccc1-c1ccc(/C=C(\C#N)C(=O)Nc2ccc(F)cc2)o1	3	1.1
CN(C)/C=C/C=C1\CC(=O)N(c2ccccc2)C1=O	8	0.89
COc1cc(/C=C2/SC(=S)N(CC(=O)N3CCOCC3)C2=O)cc(OC)c1OC	14	0.96
CN(c1ccccc1)c1ccc(C=C2C(=O)NC(=O)NC2=O)cc1	46*	1.1
COC(=O)C(C)NC(=O)C(c1ccccc1)c1ccccc1 (stereo not given)	-4	1
COCCCNC(=O)c1ccc(N(C)S(=O)(=O)c2ccccc2)cc1	4	1.1
O=C1NC(=S)NC(=O)C1=Cc1cn(-c2ccccc2)nc1-c1ccc(F)cc1	6	1.1
CC1CC/C(=C\C=C\N(C)C)C(=O)/C1=C/C=C/N(C)C (stereo not given)	28	0.72*
O=C(c1cc2nc(-c3cccs3)cc(C(F)(F)F)n2n1)N1CCc2ccccc2C1	13	0.96
COc1ccc(-c2nnc(Nc3ccc(O)cc3)c3ccccc23)cc1	11	0.86
COc1ccc(CN2C(=O)NC(=O)/C(=C\C=C\c3ccco3)C2=O)cc1	19	0.9
O=C1/C(=C\c2ccc(-c3ccccc3Cl)o2)SC(=S)N1Cc1ccccc1	1	1
O=C(Nc1nc2ccccc2s1)c1ccc(-c2ccccc2)cc1	35	0.53*
Cc1ccc(OCCOc2ccc(Br)cc2/C=C2/SC(=S)N(C)C2=O)cc1	32	1
Cc1cc(OCC(=O)Nc2ccc(F)c([N+](=O)[O-])c2)ccc1Cl	0	1.2*
C=CCN1C(=O)/C(=C\c2ccc(OCCOc3cccc(OC)c3)cc2)SC1=S	6	1
CCOC(=O)N(Cc1ccccc1)C(C(=O)O)C(C(=O)O)N(Cc1ccccc1)C(=O)OCC (stereo not given)	0	0.97
Cc1cccc(NC(=O)c2ccc(-c3ccccc3)cc2)c1	7	1.1
C=CCCCC(=O)Nc1ccc(-c2ccc(NC(=O)CCCC=C)cc2)cc1	8	0.94
SMILES	NS3h inh CB	Cy5 interf NS3h
CCC(C(=O)Nc1ccc(C)cc1)c1ccccc1 (stereo not given)	6	1.3*
COc1ccc2nc(N=C(N)NC(=O)Cc3ccc(Cl)cc3)nc(C)c2c1	-3	1
COc1ccc(C)cc1NC(=O)c1ccc(OC)c([N+](=O)[O-])c1	4	0.97
COc1ccc(NC(=O)CSc2nc3ccc(N4C(=O)c5ccccc5C4=O)cc3s2)c([N+](=O)[O-])c1	14	0.73*
COc1ccccc1NCc1cccs1	3	0.88
CS(=O)(=O)N(CC(=O)O)c1ccc(Cl)cc1	4	1.1
CCCCOc1ccc(NC(=O)CCSc2nccn2C)cc1	14	0.69*
Cc1ccc(C2CC(C(F)(F)F)n3nc(C(=O)N4CCN(Cc5ccccc5)CC4)cc3N2)cc1 (stereo not given)	11	0.76*
CCOc1ccc(NC(=O)c2ccc(Cl)c([N+](=O)[O-])c2)cc1	17	0.73*
COc1ccc(CNC(=O)CSc2nc3ccccc3s2)cc1	7	0.98
CC(O)c1ccc(NC(=O)c2cnn3c2NC(c2ccc(F)cc2)CC3C(F)(F)F)cc1 (stereo not given)	24	0.48*
CC1CCN(C(=O)COc2ccc(-c3ccccc3)cc2)CC1	25	0.67*
CCCc1cc(=O)n2[nH]c(-c3ccc(F)cc3)cc2n1	0	0.87
O=C1C(=O)N(c2ccccc2Br)C(=O)N1c1cccc(Cl)c1	19	0.7*
CCOc1ccc(NC(=O)/C=C/c2ccc(F)cc2)cc1	1	0.98
COc1ccc(OC)c(Cn2c(O)c(C=C3C=CC=N3)c(=O)[nH]c2=O)c1	17	0.88
COC(=O)c1ccccc1-c1ccc(/C=C2/SC(=S)N(c3ccccc3)C2=O)o1	-1	1.1
Cc1cc(C)nc(N=C(N)Nc2ccc(C(=O)O)cc2)n1	-14	1.1
CC1(C)CC(=O)C(C2(C3=C(O)CC(C)(C)CC3=O)C(=O)Nc3ccccc32)C(=O)C1 (stereo not given)	3	0.92
Cc1ccc(C(O)=C2C(=O)C(=O)N(CCCn3ccnc3)C2c2ccc(Cl)cc2)cc1 (stereo not given)	0	1
CC(=O)N1C(=S)NC(=O)/C1=C\c1cccnc1	2	0.95
N/C(=N/OC(=O)CCc1ccccc1)c1ccc(Cl)cc1	-3	0.99
COc1ccc(/C=N\N=C(\N)c2nonc2N)c(OC)c1	14	0.95
CCOC(=O)c1ccccc1NC(=O)CN(c1ccc(C)cc1)S(C)(=O)=O	42*	0.81
COc1cc(C2C3=C(CC(C)(C)CC3=O)OC3=C2C(=O)CC(C)(C)C3)ccc1OCc1ccc([N+](=O)[O-])cc1	10	0.8*
SMILES	NS3h inh CB	Cy5 interf NS3h
O=C(O)CC1S/C(=N/N=C/C=C\c2ccccc2)N(c2ccc(O)cc2)C1=O (stereo not given)	0	1
Cc1ccc(S(=O)(=O)N2CCN(C3CC4CCC3C4)CC2)cc1 (stereo not given)	-20	0.93
COc1ccc(/C(C)=N\N=C(\C)c2ccc(OC)cc2OC)c(OC)c1	16	0.67*
O=c1[nH]nc(Cc2nc3ccccc3s2)c2ccccc12	9	1.2
O=S(=O)(N=C(Nc1ccccc1)c1ccccc1)c1ccccc1	8	1
O=c1cc(-c2ccccc2)c2cc(Cl)ccc2[nH]1	-13	1.1
COc1ccc(S(=O)(=O)N(CCc2ccccc2)CC(=O)Nc2ccc(Br)cc2)cc1OC	11	1
COc1cc(C=C2C(=O)N(C)C(=O)N(C)C2=O)ccc1Oc1ccc([N+](=O)[O-])cn1	30	0.79*
O=C(Nc1ccc(N2CCOCC2)c(Cl)c1)c1ccc(-c2ccc(F)cc2)o1	16	0.93
Cc1cc(/C=C2\C(=O)NC(=S)N(c3ccccc3)C2=O)c(C)n1-c1cccnc1	15	1.2*
Cc1no[n+]([O-])c1COc1ccc(C=O)cc1	-8	1.1
COc1ccc(CN2CCN(Cc3ccc(C)cc3)CC2)cc1OC	-9	1
